CtBP-E1A inh = inhibitors of CtBP/E1A interaction | AlphaScreen GST-E1A/His-CtBP binding, 1536-well; stronger effect = lower value | activity change, % (no concentration beside the values) | actives 0.49% (n = 340,000); in the data active = activity change below about -65%; inconclusive = mostly about -30% to -63%; note: % is set by controls: 0 for no effect and ±100 for the full control effect
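In 5 uL wells, 23 nL compound meets equimolar GST-E1A and His-CtBP (5X stock 125 nM each) for 2 h, 37 °C. Beads (5X, 50 ug/mL) then 1 h, 37 °C, dark.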
G9a inh = G9a (human) methyltransferase inhibition. G9a H3K9 monomethylation, AlphaScreen, 2 h. Potency, µM (doses to about 102 µM), for inactives: top-dose activity, negative = inhibition, actives largely listed as inhibitors. Q96KQ7. actives 8.8% (n = 350,000); note: potency is the fitted concentration of half-maximal effect; % is set by controls: 0 for no effect and ±100 for the full control effect; nearly all actives have a fitted effect of over 75% in size
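Step 1: enzyme (final 20 nM) with compound, 15 min RT. Step 2: substrate peptide 500 nM and SAM 20 uM, 2 h RT. Step 3: anti-H3K9me1 antibody and AlphaScreen beads, 10 min, then plate read.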
Six1-Eya2 inh = inhibitors of human Six1/Eya2 interaction | Q15475+O00167 | AlphaScreen GST-Six1/His-Eya2 binding, biochemical; stronger effect = lower value | activity change, % (test concentration not listed) | actives 0.56% (n = 360,000) | AID 651725; in the data active = activity change below about -65%; inconclusive = mostly about -30% to -63%; note: % is set by controls: 0 for no effect and ±100 for the full control effect
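AlphaScreen with GST-Six1 and His-Eya2 (5X mix: 250 nM and 500 nM), glutathione donor and nickel acceptor beads; buffer 50 mM Tris pH 8.0, 300 mM NaCl, 1 mM TCEP; 1 h at 37 C in the dark.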
HP1b binding inh = HP1-beta chromodomain-methylated histone interaction inhibition | P83916 | AlphaScreen HP1-beta / biotin-H3K9me3 peptide binding | Potency, µM (titrated, usually from 114 µM), inactives show at the top dose activity change, negative = inhibition, hits mostly inhibitors | actives 0.56% (n = 390,000) | AID 540317; note: potency is the fitted concentration of half-maximal effect; nearly all actives have a fitted effect of over 70% in size
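HP1-beta protein (50 nM final) preincubated 30 min at room temperature with biotinylated H3(1-18)K9me3 peptide (50 nM) in PBS pH 7.4, 0.01% Tween-20, then compound added for 30 min. AlphaScreen streptavidin donor/nickel chelate acceptor beads (10 ug/mL final), 30 min dark, luminescence read.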
JMJD2A Tudor inh = JMJD2A Tudor domain (human) inhibition. O75164. AlphaScreen JMJD2A-Tudor / H3K4me3 peptide binding. Potency, µM (doses to about 114 µM), for inactives: at the highest dose activity change, negative = inhibition, most hits filed as inhibitors. actives 4.4% (n = 390,000); note: potency is the fitted concentration of half-maximal effect; % is set by controls: 0 for no effect and ±100 for the full control effect; nearly all actives have a fitted effect of over 50% in size
BAZ2B inh = inhibitors of human BAZ2B bromodomain. Q9UIF8. AlphaScreen BAZ2B-H3K14Ac peptide displacement. Potency, µM (doses to about 114 µM), for inactives: top-dose activity change, negative = inhibition, hits mostly inhibitors. actives 4.4% (n = 360,000). AID 504333; note: potency is the fitted concentration of half-maximal effect; % is set by controls: 0 for no effect and ±100 for the full control effect; nearly all actives have a fitted effect of over 60% in size
Target sequence (Q9UIF8 whole entry, looked up): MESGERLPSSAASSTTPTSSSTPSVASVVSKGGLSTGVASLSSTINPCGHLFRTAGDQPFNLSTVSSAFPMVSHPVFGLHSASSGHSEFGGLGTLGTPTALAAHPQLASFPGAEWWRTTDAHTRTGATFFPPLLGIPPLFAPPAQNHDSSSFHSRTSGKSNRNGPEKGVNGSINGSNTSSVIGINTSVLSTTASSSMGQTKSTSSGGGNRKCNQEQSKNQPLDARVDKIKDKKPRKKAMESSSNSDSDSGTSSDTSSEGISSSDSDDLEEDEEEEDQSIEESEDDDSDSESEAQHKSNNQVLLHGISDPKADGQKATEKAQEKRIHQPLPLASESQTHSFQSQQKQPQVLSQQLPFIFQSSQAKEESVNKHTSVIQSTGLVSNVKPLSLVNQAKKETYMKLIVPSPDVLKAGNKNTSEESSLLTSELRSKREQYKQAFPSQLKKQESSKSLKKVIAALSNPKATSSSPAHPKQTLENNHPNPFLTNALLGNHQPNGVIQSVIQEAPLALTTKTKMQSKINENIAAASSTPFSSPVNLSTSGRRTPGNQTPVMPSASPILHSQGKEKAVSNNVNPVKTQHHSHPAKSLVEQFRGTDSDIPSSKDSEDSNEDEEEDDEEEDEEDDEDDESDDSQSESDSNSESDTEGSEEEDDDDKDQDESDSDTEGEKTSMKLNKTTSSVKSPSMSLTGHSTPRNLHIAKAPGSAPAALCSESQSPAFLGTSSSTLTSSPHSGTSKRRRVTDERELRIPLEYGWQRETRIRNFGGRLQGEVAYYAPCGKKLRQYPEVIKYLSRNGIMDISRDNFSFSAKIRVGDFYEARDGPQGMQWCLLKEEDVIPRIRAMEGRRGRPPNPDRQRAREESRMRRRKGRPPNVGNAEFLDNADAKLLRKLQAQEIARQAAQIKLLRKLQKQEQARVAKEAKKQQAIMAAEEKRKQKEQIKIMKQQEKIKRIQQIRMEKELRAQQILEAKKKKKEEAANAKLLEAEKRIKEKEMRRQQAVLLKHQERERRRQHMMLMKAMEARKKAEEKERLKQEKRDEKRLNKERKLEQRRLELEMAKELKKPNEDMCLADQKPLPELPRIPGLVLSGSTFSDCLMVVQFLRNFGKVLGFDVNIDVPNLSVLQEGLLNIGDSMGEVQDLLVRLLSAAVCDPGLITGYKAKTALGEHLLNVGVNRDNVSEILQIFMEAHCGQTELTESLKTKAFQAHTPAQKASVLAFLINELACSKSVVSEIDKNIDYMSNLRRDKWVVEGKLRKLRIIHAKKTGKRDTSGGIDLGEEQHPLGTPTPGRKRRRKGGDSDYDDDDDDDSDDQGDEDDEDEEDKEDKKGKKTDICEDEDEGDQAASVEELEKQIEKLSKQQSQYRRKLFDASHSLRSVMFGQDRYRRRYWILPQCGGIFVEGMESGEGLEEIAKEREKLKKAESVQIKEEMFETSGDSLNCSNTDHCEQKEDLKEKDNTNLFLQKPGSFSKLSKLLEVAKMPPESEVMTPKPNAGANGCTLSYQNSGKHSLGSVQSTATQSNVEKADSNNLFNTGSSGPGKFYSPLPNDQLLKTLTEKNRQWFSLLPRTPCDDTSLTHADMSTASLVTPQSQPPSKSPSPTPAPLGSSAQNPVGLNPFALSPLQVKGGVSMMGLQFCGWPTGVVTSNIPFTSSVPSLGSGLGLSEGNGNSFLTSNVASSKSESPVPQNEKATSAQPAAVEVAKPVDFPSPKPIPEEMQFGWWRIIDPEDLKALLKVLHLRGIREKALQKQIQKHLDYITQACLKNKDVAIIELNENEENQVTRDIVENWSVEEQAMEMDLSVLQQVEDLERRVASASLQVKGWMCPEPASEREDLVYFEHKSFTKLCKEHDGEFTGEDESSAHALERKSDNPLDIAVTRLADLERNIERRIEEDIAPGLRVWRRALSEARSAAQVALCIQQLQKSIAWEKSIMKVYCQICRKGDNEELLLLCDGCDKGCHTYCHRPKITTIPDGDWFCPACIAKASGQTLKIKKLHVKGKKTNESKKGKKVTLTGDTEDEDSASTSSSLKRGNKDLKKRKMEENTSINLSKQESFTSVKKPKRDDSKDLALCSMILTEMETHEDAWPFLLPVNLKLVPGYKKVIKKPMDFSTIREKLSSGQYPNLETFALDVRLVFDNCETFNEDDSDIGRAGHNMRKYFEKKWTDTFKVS
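BAZ2B (50 nM) with biotin-H3(5-23)K14Ac peptide (50 nM) in PBS pH 7.4, 0.01% Tween-20, preformed 30 min, then compound 30 min at room temperature; top concentration 110uM. AlphaScreen streptavidin donor/nickel chelate acceptor beads (10 ug/mL final), 20 min dark, signal read.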
* = called active by the depositor; ? = inconclusive; · = no result shown; [ ] = another dose, or the depositor's remark. In the library only some 10% were active in any assay of this set; here they are far more common. Unless noted, calls come from the whole dose curve; as a rule, active = well fitted inhibition curve with a large enough effect; inconclusive = small, poorly fitted or top-dose-only effect; inactive = no such curve, though single readings can be large or run the other way.

SMILES | CtBP-E1A inh | G9a inh | Six1-Eya2 inh | HP1b binding inh | JMJD2A Tudor inh | BAZ2B inh
COc1ccc(C2CC(c3ccccc3C)n3nc(N)nc3N2)cc1 (stereo not given) | -3 | ? | 6 | -12% | -34% | ?
COc1ccc(OC)c(NS(=O)(=O)Cc2ccccc2)c1 | · | 35µM* | · | · | · | ?
CCOc1ccc(-n2c(-c3ccc(OC)cc3)cc3c2CC(C)(C)CC3=O)cc1 | · | 14µM* | · | -24% | 16µM* | 13µM*
CCOc1ccc(S(=O)(=O)NCC(c2ccc(N(C)C)cc2)N2CCCC2)cc1 (stereo not given) | · | 20µM* | · | -9% | ? | 35µM*
Cc1cc(C)cc(NC(=O)c2c(C)oc3nc(C)nc(N4CCCC4)c23)c1 | · | -24%[59 µM] | · | 40% | -6% | 2%[57.1 µM]
CSc1nnc(-c2sc3cc(C(F)(F)F)cnc3c2-c2ccccn2)n1C | 5 | 3%[59 µM] | 5 | 35% | -17%[57.1 µM] | 11%
Cc1ccc(C2C=C(c3ccc(Cl)cc3)Nc3nc(NS(=O)(=O)c4ccccc4)nn32)cc1 (stereo not given) | · | ? | · | 52% | 15% | -1%
O=C(N/N=C/c1ccc2cccnc2c1)c1ccco1 | -2 | 28µM* | -17 | 24% | -9% | 5%
NC(=O)c1ccc(-n2c(CCC(=O)O)ccc2-c2cccs2)cc1 | -4 | 28µM* | -3 | ? | -26% | -32%
N#CCCN/N=C(\Cc1nc2ccccc2[nH]1)c1ccccc1 | -15 | 50µM* | -15 | -6% | -31% | -19%
COc1ccc(CCNC(=O)c2c(Nc3ccccc3C)sc(C(=O)c3ccccc3)c2N)cc1OC | · | 8.9µM* | · | 0% | ? | ?
COc1ccc(NS(=O)(=O)c2ccc(N3CCCCS3(=O)=O)cc2)cc1Cl | · | 20%[59 µM] | · | 38% | -4% | -1%
CN(CC(=O)Nc1ccc(S(N)(=O)=O)cc1)C1CCCCC1 | 2 | -4% | 14 | 34% | -4% | 7%
O=C1C(C2=C(O)c3ccccc3C2=O)=Nc2ccccc21 | -8 | · | -26 | ? | 32µM* | 40µM*
CCOC(=O)N1CCc2c(sc(NCc3ccc(N(CC)CC)cc3)c2C(=O)Nc2cc(OC)ccc2OC)C1 | · | 7.1µM* | · | ? | ? | 7.9µM*
COc1ccc(N/N=C(\C#N)C(N)=O)cc1 | -10 | 8.9µM* | 3 | -14% | -34% | -5%
Cc1ccc(NC(=S)N/N=C2/CCCCc3ccccc32)cc1 | ? | ? | -21 | -20% | ? | ?
CCSc1nnc(NC(=O)CSc2sc3c(O)cc(=O)[nH]c3c2C#N)s1 | -15 | ? | ? | -38% | ? | 79µM*
COCCn1c(=O)c(-c2ccccc2)nc2cnc(N3CCNCC3)nc21 | · | -6%[12.7 µM] | · | · | · | ·
COc1ccc(C(=O)Nc2ccc(-c3n[nH]c(=S)o3)cc2)cc1OC | · | 1.6µM* | -28 | -25% | ? | ?
CCc1ccc2nc(N(CCCN(C)C)C(=O)c3ccc(S(=O)(=O)N4CCCC4)cc3)sc2c1 | ? | 50µM* | -15 | 18% | -35% | -30%
CC1=CC(C)(C)Nc2ccc(OC(=O)CN3C(=O)c4ccccc4C3=O)cc21 | -26 | 35µM* | ? | ? | ? | 18µM*
COc1cc(NC(=O)c2c(C)oc3c2C2=NCCN2C=N3)cc(OC)c1OC | · | 5%[59 µM] | · | ? | -32% | -28%
CCOc1ccccc1N1CCN(CC(=O)Nc2nnc(CC)s2)CC1 | -3 | -11%[59 µM] | 1 | 33% | -8% | 36%
Cc1ccc2c(c1)sc(-c1ccc(N(C)C)cc1)[n+]2C | · | 50µM* | 4 | 23% | -34% | -36%
SMILES | CtBP-E1A inh | G9a inh | Six1-Eya2 inh | HP1b binding inh | JMJD2A Tudor inh | BAZ2B inh
COc1ccc(Cl)cc1NC(=O)CN(C)CC(=O)Nc1ccccc1N1CCOCC1 | -1 | -4% | 20 | 31% | -21% | -1%
CCOc1cc(/C=N/NC(=O)CN2CCCCC2)ccc1OCc1ccc(Cl)cc1 | -1 | -4%[59 µM] | -13 | 11% | ? | 50µM*
Cc1ccc(Cl)cc1Nc1nn2c(=O)c3ccc(C(=O)NCc4ccc(F)cc4)cc3nc2s1 | · | -6%[59 µM] | · | 14% | 2% | -9%
COc1ccccc1N(C(=O)c1snc(C(N)=O)c1N)C(C(=O)NC1CCCC1)c1ccco1 (stereo not given) | 5 | -12% | -1 | 26% | -29% | -5%
O=C(c1csnn1)N1CCC[C@@]2(CCN(C(c3ccccc3)c3ccccc3)C2)C1 | · | -7%[12.7 µM] | · | · | · | ·
COc1ccc(OCC(=O)Nc2ccc(C(=O)OCc3cc(=O)n4nc(C)sc4n3)cc2)cc1 | · | 4%[12.7 µM] | · | -2% | -2% | -5%
CC(C)Nc1nc(NC(C)C)nc(N(C)N)n1 | ? | 52%[59 µM] | ? | 30% | 35µM* | 3.2µM*
Cc1ccc(C(=O)N/C(=C\c2cccs2)C(=O)N2CCN(C)CC2)cc1C | -1 | 71µM* | 2 | 18% | -8% | -2%
Cc1[nH]c2ccc(-c3n[nH]c(=S)n3-c3ccc(Br)cc3)cc2c1C | -5 | -1% | -5 | 30% | -17% | ?
O=C(c1ccc([N+](=O)[O-])o1)N1CCN(c2nc3c(Cl)cccc3s2)CC1 | -3 | 35µM* | -6 | -17% | ? | ?
O=C(NCC1CCCCC1)C1CCC(=O)N(CCc2cccc(F)c2)C1 (stereo not given) | 6 | 16% | 2 | 40% | 0% | -2%[57.1 µM]
Cc1cn(C2OC(CC(=O)Oc3ccccc3)C(O)C2O)c(=O)[nH]c1=O (stereo not given) | 5 | · | 3 | 53% | -14% | ·
Cc1ccc(OCCOCCN2CCCC2)c(Br)c1 | -2 | 35µM* | 7 | ? | 28µM* | 56µM*
Cn1nnc(NC(=O)/C=C/c2ccco2)n1 | -10 | ? | 1 | 25% | 0% | -9%
Cc1cc(Cl)ccc1NC(=S)NCc1ccccc1Cl | 3 | 9%[59 µM] | -10 | 29% | 7% | -9%
O=C(NCc1ccco1)c1cc([N+](=O)[O-])ccc1N1CCOCC1 | · | 10µM* | 2 | 35% | 6% | 79µM*
CCOc1cccc(C(=O)N(Cc2ccc(F)cc2)Cc2ccco2)c1 | · | 6%[59 µM] | · | 35% | -4% | 19%
O=C(Nc1nc(-c2ccccn2)cs1)c1ccc(Cl)s1 | ? | ? | ? | 33% | 79µM* | 22µM*
CCc1ccc(S(=O)(=O)/N=C2\C=CC(=O)c3ccccc32)cc1 | · | 14µM* | · | · | · | 35µM*

Bioassay records as filed in PubChem.
